The record followed here is the supplement of paper PMC7393113.

The subject of the assay is iBMDM (immortalised mouse bone-marrow-derived macrophages), LPS-stimulated. Put plainly: mitochondrial superoxide (MitoSOX fluorescence) fold increase over unstimulated control; higher = more LPS-induced mitochondrial ROS (less inhibition). As to conditions: inhibitor concentration: 500 nM, LPS: 100 ng/ml. Put shortly:
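After 20 h in phenol-red-free 1% FCS/DMEM in black 96-well plates, immortalised mouse bone-marrow-derived macrophages were exposed to kinase inhibitors (500 nM) for 30 min, 1 μM MitoSox for 10 min and then LPS (100 ng/ml). A ClarioStar plate reader recorded fluorescence at 510/580 nm every 60 min for 4 h. The reported mitochondrial superoxide is the mean fold induction versus untreated macrophages over triplicate wells.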

± gives the standard deviation of the averaged measurements.

In the case of `O=c1[nH]c2ccc(Cl)cc2c(N[C@@H]2CN3CCC2CC3)c1-c1nc2ccccc2[nH]1`, the mitochondrial superoxide came out at 1.2 ± 0.013 (time after LPS: 1 h), 1.4 ± 0.045 (time after LPS: 2 h) and 1.68 ± 0.044 (time after LPS: 4 h).
For `Cc1ccccc1-n1c(Cn2ncc3c(N)ncnc32)nc2cccc(C)c2c1=O`, in that order: 1.14 ± 0.012, 1.25 ± 0.041 and 1.32 ± 0.04.
In the same order, the values of `COC[C@H]1OC(=O)c2coc3c2[C@@]1(C)C1=C(C3=O)[C@@H]2CCC(=O)[C@@]2(C)C[C@H]1OC(C)=O` [Wortmannin] are 1.4 ± 0.084, 1.45 ± 0.05 and 1.78 ± 0.079.
With `Cn1cc(C2=C(c3cn(C4CCN(Cc5ccccn5)CC4)c4ccccc34)C(=O)NC2=O)c2ccccc21`, the mitochondrial superoxide runs as follows: (time after LPS: 1 h) 1.7 ± 0.15; (time after LPS: 2 h) 1.76 ± 0.18; (time after LPS: 4 h) 1.92 ± 0.14.
For `CCN1CCN(C(=O)Cc2ccc(Nc3ncc(F)c(Nc4ccc(C(=O)Nc5ccccc5Cl)cc4)n3)cc2)CC1` [Aurora A Inhibitor I], in that order: 1.17 ± 0.065, 1.24 ± 0.014 and 1.32 ± 0.049.
For `CC(C)(C)c1cc(C=C(C#N)C#N)cc(C(C)(C)C)c1O` [Tyrphostin 9], in that order: 1.17 ± 0.033, 1.21 ± 0.041 and 1.275 ± 0.0071.
In the same order, the values of `CC(C)(C)c1cc(C=C(C#N)C#N)cc(Br)c1O` are 1.12 ± 0.029, 1.16 ± 0.069 and 1.11 ± 0.063.
Turning to `N#CC(C#N)=Cc1ccc(O)c(O)c1`, the mitochondrial superoxide runs as follows: (time after LPS: 1 h) 1.364 ± 0.013; (time after LPS: 2 h) 1.45 ± 0.055; (time after LPS: 4 h) 1.666 ± 0.0094.
